Data: PubChem BioAssay (Tox21)
Results filed as inconclusive are left out. Active and inactive are the calls of the source. Unless noted, calls come from the whole dose curve; as a rule, active = well fitted curve in the direction sought with a large enough effect in the repeat runs; inconclusive = weak or mixed curves; inactive = no such curve, though single readings can be large; an effect the other way counts as inactive or inconclusive.

Key:
[1] = qHTS assay to identify small molecule antagonists of the peroxisome proliferator-activated receptor delta (PPARd) signaling pathway - cell viability counter screen (AID 743213); note: nearly all actives have a fitted effect of over 50% in size
Procedure, shortened: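 PPARd-bla HEK293H cells were treated with compounds plus agonist L165041 (300 nM final) for 17 h at 37 C. Viability was then read in the same wells by CellTiter-Glo luminescence after 30 min at room temperature.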

[2] = qHTS assay to identify small molecule agonists of the farnesoid-X-receptor (FXR) signaling pathway - cell viability counter screen (AID 743218); note: nearly all actives have a fitted effect of over 45% in size
Procedure, shortened: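 Cells were seeded, left 5 h at 37 C and 5% CO2, then dosed with compound in DMSO for 16 h. After the beta-lactamase FRET read, CellTiter-Glo was added and luminescence measured 30 min later.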

[3] = qHTS assay to identify small molecule antagonists of the farnesoid-X-receptor (FXR) signaling pathway - cell viability counter screen (AID 743221; active = well fitted cell-killing curve with a large enough effect in the repeat runs, not every such curve was filed as active; note: nearly all actives have a fitted effect of over 50% in size)
Procedure, shortened: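 Cytotoxicity is taken from ATP luminescence (CellTiter-Glo, 30 min, room temperature) in FXR-bla HEK 293T cells previously incubated 16 h at 37 C with compound and chenodeoxycholic acid at 50 uM final.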

[4] = target: Vitamin D3 receptor (Homo sapiens) (UniProt P11473); assay: qHTS assay to identify small molecule agonists of the vitamin D receptor (VDR) signaling pathway (AID 743222; calls by dose curve)
Vitamin D3 receptor (Homo sapiens), sequence (P11473 whole entry, looked up): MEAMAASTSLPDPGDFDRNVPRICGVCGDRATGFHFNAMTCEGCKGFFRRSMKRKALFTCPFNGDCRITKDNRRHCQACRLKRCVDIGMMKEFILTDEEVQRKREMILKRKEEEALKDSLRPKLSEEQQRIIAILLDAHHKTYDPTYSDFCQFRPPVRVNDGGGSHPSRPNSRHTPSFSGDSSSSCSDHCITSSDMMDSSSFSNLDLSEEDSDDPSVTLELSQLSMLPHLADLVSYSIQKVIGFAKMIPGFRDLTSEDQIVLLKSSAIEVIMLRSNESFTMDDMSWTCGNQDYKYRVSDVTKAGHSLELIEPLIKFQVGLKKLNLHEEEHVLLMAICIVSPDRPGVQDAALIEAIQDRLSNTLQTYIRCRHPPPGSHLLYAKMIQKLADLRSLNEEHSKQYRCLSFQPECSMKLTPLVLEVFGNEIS
Procedure, shortened: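 Cells carrying a VDR-driven beta-lactamase reporter are seeded at 2,000 per well and rested 4 h. Compounds in DMSO are added for 16 h at 37C, and FRET substrate fluorescence is measured after 2 h at room temperature.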

[5] = target: Vitamin D3 receptor (Homo sapiens) (UniProt P11473); assay: qHTS assay to identify small molecule antagonists of the vitamin D receptor (VDR) signaling pathway (AID 743223; active = well fitted inhibition curve with a large enough effect in the signal ratio in the repeat runs, not every such curve was filed as active; the % refers to the signal ratio)
Procedure, shortened: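 Quantitative HTS in VDR-bla reporter cells stimulated with 1alpha,25-dihydroxyvitamin D3, 3 nM final. Compound exposure 16 h, 37C, 5% CO2. Read-out: beta-lactamase FRET substrate fluorescence, 2 h RT.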

[6] = qHTS assay to identify small molecule agonists of the vitamin D receptor (VDR) signaling pathway - cell viability counter screen (AID 743224); note: series mostly up to about 63 µM; nearly all actives have a fitted effect of over 50% in size
Procedure, shortened: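 Cells: VDR-bla, 2,000/well, settled 4 h. Treatment: compounds in DMSO, 16 h, 37C/5% CO2. Readout: CellTiter-Glo luminescence after 30 min RT.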

[7] = qHTS assay to identify small molecule antagonists of the vitamin D receptor (VDR) signaling pathway - cell viability counter screen (AID 743225); note: nearly all actives have a fitted effect of over 50% in size
Procedure, shortened: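 Same-well multiplex: following 16 h treatment of HEK 293T cells carrying a UAS-driven beta-lactamase reporter with compound and agonist (3 nM final), and a 2 h FRET substrate step, CellTiter-Glo was added and luminescence read after 30 min.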

[8] = qHTS assay to identify small molecule agonists of the NFkB signaling pathway - cell viability counter screen (AID 1159515; calls by dose curve; note: series mostly up to about 61 µM; nearly all actives have a fitted effect of over 55% in size)
Procedure, shortened: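 Cells are seeded (2,000 NFkB-bla ME-180 per well), rested overnight, and dosed with DMSO-dissolved compounds for 5 hr at 37 C. Viability is then read by CellTiter-Glo luminescence after 30 min at room temperature.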

[9] = qHTS assay to identify small molecule agonists of the endoplasmic reticulum stress response signaling pathway (AID 1159516; active = well fitted activation curve with a large enough effect in the signal ratio in the repeat runs, not every such curve was filed as active; the % refers to the signal ratio)
Procedure, shortened: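 Cells are seeded at 1,500 per well and incubated overnight. Compounds in DMSO are added for 5 hr at 37 C, then beta-lactamase FRET substrate for 2 hr at room temperature, and fluorescence at 460 and 530 nm is measured.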

[10] = qHTS assay to identify small molecule agonists of the endoplasmic reticulum stress response signaling pathway - cell viability counter screen (AID 1159517; calls by dose curve)
Procedure, shortened: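 ESRE-bla HeLa cells (1,500/well) were plated overnight at 37 C and exposed to compounds for 5 hr. After the 2 hr beta-lactamase substrate read, CellTiter-Glo went into the same wells, and luminescence was read after 30 min at room temperature.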

[11] = qHTS assay to identify small molecule antagonists of the retinoid-related orphan receptor gamma (ROR-gamma) signaling pathway - cell viability counter screen (AID 1159520); note: nearly all actives have a fitted effect of over 50% in size
Procedure, shortened: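 Cytotoxicity was read from cellular ATP (CellTiter-Glo luminescence) after 16 hr at 37 C with 1 uM doxycycline induction. The inducer was added 2 hr after compound transfer to Tet-on ROR gamma CHO cells.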

[12] = target: Nuclear receptor ROR-gamma (Homo sapiens) (UniProt P51449); assay: qHTS assay to identify small molecule antagonists of the retinoid-related orphan receptor gamma (ROR-gamma) signaling pathway (AID 1159521)
Procedure, shortened: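 Inducible-expression reporter assay: doxycycline (1 uM final) switched on RORγ in CHO cells bearing a ROR response element-luciferase construct, with test compounds present from 2 h beforehand. Decreased luminescence after 16 h defined antagonist activity.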

[13] = qHTS assay to identify small molecule agonists of the AP-1 signaling pathway - cell viability counter screen (AID 1159525; calls by dose curve; note: nearly all actives have a fitted effect of over 55% in size)
Procedure, shortened: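 Intracellular ATP by Cell Titer Glo luminescence (30 min, RT) in the same ME-180 AP-1-bla wells after the 5 h compound exposure at 37 °C. Normalised to tetra n-octyl ammonium bromide and DMSO controls.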

[14] = qHTS assay to identify small molecule agonists of the AP-1 signaling pathway (AID 1159526; calls by dose curve)
[15] = target: Retinoic acid receptor RXR-alpha (Homo sapiens) (UniProt P19793); assay: qHTS assay to identify small molecule agonists of the RXR signaling pathway (AID 1159527; calls by dose curve; note: nearly all actives have a fitted effect of over 35% in size)
Retinoic acid receptor RXR-alpha (Homo sapiens), sequence (P19793 whole entry, looked up): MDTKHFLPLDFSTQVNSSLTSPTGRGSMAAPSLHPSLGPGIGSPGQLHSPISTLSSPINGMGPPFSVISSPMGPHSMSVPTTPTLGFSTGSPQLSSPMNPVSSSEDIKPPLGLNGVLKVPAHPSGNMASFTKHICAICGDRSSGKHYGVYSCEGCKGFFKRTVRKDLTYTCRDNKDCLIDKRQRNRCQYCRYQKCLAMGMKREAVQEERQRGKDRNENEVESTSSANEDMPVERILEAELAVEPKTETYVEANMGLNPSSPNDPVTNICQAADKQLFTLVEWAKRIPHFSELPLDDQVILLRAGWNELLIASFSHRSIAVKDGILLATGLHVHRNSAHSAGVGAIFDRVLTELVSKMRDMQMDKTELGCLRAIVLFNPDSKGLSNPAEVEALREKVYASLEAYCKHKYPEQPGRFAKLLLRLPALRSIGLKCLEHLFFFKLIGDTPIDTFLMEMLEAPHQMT
Procedure, shortened: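 Compounds in DMSO were added to RXR-alpha-UAS-bla HEK 293T cells kept in 2% charcoal-stripped serum, and incubated 16 hr at 37 C with 5% CO2. Reporter signal came from a 2 hr B/G FRET substrate step.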

[16] = qHTS assay to identify small molecule agonists of the RXR signaling pathway - cell viability counter screen (AID 1159529)
Procedure, shortened: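 Counter screen: CellTiter-Glo luminescence. Cells: RXR-alpha-UAS-bla HEK 293T. Medium: 2% charcoal-stripped FBS. Treatment: 16 h, 37 C. Reagent incubation: 30 min, RT.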

[17] = target: Bile acid receptor (Homo sapiens) (UniProt Q96RI1); assay: qHTS assay to identify small molecule antagonists of the farnesoid-X-receptor (FXR) signaling pathway (AID 743217; active = well fitted inhibition curve with a large enough effect in the signal ratio in the repeat runs, not every such curve was filed as active; the % refers to the signal ratio)
Bile acid receptor (Homo sapiens), sequence (Q96RI1 whole entry, looked up): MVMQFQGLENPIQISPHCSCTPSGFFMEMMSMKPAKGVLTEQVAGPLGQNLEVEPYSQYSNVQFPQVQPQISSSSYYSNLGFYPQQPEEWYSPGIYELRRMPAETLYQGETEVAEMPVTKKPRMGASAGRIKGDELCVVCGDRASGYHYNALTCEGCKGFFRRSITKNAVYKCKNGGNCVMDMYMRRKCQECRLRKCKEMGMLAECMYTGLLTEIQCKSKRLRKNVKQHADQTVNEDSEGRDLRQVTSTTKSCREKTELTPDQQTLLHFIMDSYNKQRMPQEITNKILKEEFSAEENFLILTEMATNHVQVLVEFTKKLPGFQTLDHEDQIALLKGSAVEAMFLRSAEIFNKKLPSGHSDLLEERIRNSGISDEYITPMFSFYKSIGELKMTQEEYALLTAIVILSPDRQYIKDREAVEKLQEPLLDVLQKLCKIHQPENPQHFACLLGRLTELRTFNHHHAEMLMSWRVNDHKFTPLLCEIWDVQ
Procedure, shortened: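 Cells carrying a UAS-driven beta-lactamase reporter (GeneBLAzer FXR-UAS-bla HEK 293T) were plated and rested 5 h at 37 °C. Compounds in DMSO were added alongside chenodeoxycholic acid agonist at 50 uM final and left 16 h at 37 °C before FRET substrate readout.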

[18] = target: Bile acid receptor (Homo sapiens) (UniProt Q96RI1); assay: qHTS assay to identify small molecule agonists of the farnesoid-X-receptor (FXR) signaling pathway (AID 743220; active = well fitted activation curve with a large enough effect in the signal ratio in the repeat runs, not every such curve was filed as active; the % refers to the signal ratio)
Procedure, shortened: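 FXR-UAS-bla HEK 293T cells carrying a UAS-driven beta-lactamase reporter were plated for 5 h at 37C/5% CO2, then exposed to DMSO-dissolved Tox21 10K compounds for 16 h at 37C. A LiveBLAzer B/G FRET substrate was loaded for 2 h at room temperature before fluorescence reading.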

[19] = target: Peroxisome proliferator-activated receptor delta (Homo sapiens) (UniProt Q03181); assay: qHTS assay to identify small molecule agonists of the peroxisome proliferator-activated receptor delta (PPARd) signaling pathway (AID 743212; calls by dose curve)
Peroxisome proliferator-activated receptor delta (Homo sapiens), sequence (Q03181 whole entry, looked up): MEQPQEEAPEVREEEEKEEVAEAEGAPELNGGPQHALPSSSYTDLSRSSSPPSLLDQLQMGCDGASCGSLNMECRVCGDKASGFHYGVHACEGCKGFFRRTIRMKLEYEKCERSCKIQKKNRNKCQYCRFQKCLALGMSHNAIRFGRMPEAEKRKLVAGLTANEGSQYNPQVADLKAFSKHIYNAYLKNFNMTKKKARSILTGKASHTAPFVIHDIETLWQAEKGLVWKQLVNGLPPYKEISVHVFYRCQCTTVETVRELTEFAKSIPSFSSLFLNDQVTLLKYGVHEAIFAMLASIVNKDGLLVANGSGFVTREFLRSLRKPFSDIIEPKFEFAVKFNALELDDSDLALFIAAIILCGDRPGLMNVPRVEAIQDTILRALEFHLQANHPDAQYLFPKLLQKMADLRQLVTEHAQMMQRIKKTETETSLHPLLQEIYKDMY
Procedure, shortened: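 Beta-lactamase reporter readout: a ratiometric FRET signal from the LiveBLAzer substrate after 2 h at room temperature. Compound exposure at 37 °C in PPARδ-bla HEK293H cells driven by an upstream activator sequence.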

[20] = target: Peroxisome proliferator-activated receptor delta (Homo sapiens) (UniProt Q03181); assay: qHTS assay to identify small molecule antagonists of the peroxisome proliferator-activated receptor delta (PPARd) signaling pathway (AID 743215; active = well fitted inhibition curve with a large enough effect in the signal ratio in the repeat runs, not every such curve was filed as active; the % refers to the signal ratio;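 note: cells stimulated with agonist L165041 at 300 nM final during compound exposure; series mostly up to about 62 µM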)
Procedure, shortened: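 Cells: HEK293H with a UAS-driven beta-lactamase reporter responsive to PPARd. Compounds were co-added with L165041 (300 nM, final) and incubated 17 h at 37 C before a 2 h room-temperature FRET substrate step and fluorescence reading.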

Measured: Potency

CC(C(=O)O)c1cccc(Oc2ccccc2)c1 (stereo not drawn)
not listed: [17] | [18] | [19] | [20]
inactive: all other assays above

CO[C@@]1(NC(=O)CSC[C@@H](N)C(=O)O)C(=O)N2C(C(=O)O)=C(CSc3nnnn3C)CS[C@@H]21
not listed: [2] | [4] | [19] | [20]
inactive: all other assays above

C[C@H]1[C@H](NC(=O)/C(=N/OC(C)(C)C(=O)O)c2csc(N)n2)C(=O)N1S(=O)(=O)O (stereo in doubt)
not listed: [4] | [5] | [6] | [7] | [19] | [20]
inactive: all other assays above

CO[Si](C)(OC)c1ccccc1
not listed: [1] | [2] | [5] | [17] | [18] | [20]
inactive: all other assays above

CC(C)(C)C(=O)c1ccccc1
not listed: [16]
inactive: all other assays above

O=C(CO)[C@@H](O)[C@H](O)[C@H](O)CO
not listed: [1] | [2] | [4] | [5] | [17] | [18] | [19] | [20]
inactive: all other assays above

CC(C)(N)C#N
not listed: [4] | [5] | [16] | [17] | [18]
inactive: all other assays above

CC[N+](CC)(CC(=O)Nc1c(C)cccc1C)Cc1ccccc1 (tested in a mixture with another compound)
not listed: [2] | [4] | [5] | [17] | [18] | [19] | [20]
inactive: all other assays above

Nc1ccccn1
not listed: [17] | [18] | [19] | [20]
inactive: all other assays above

CC(C#N)(CCC(=O)O)N=NC(C)(C#N)CCC(=O)O (stereo not drawn)
not listed: [6] | [19] | [20]
inactive: all other assays above

C[C@@H]1CCC[C@H](C)N1
not listed: [1] | [7] | [17] | [18] | [19] | [20]
inactive: all other assays above

C[N+](C)(C)CCCCCCCCCC[N+](C)(C)C
not listed: [1] | [6] | [17] | [18] | [19] | [20]
inactive: all other assays above

O=[N+]([O-])c1ccc(/C=N\O)o1
not listed: [1] | [17] | [18] | [19] | [20]
inactive: all other assays above

CC(C)=CCC/C(C)=C/C#N
not listed: [19] | [20]
inactive: all other assays above

Cc1ccnc(NS(=O)(=O)c2ccc(N)cc2)n1
not listed: [19] | [20]
inactive: all other assays above

Cc1ccc(-c2ncc(Cl)cc2-c2ccc(S(C)(=O)=O)cc2)cn1
not listed: [2] | [19] | [20]
inactive: all other assays above
